PubChem BioAssay (EPA / NIEHS)
Inconclusive results are not listed. Where a structure was tested more than once in an assay, its records may differ in their call. Activity calls are given as the source filed them. The calls were made as follows: active = hit-call score of the fitted dose curve at least 0.9, where 1 is the maximum; inconclusive = response in the unintended direction; inactive = score below 0.9.

The compounds below were run against mouse Peroxisome Proliferator-activated Receptor gamma (PPARg), Pparg (gene 19016) (UniProt P37238) (assay: ATG_mPPARg_XSP2: Attagene TRANS-FACTORIAL Multi-Species (XSP2) HepG2 Assay for mouse Peroxisome Proliferator-activated Receptor gamma (PPARg) (AID 2283830);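 also: hits are gains in reporter mRNA above DMSO so AC50 marks activation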).
Sequence of mouse Peroxisome Proliferator-activated Receptor gamma (PPARg), Pparg (gene 19016) (P37238 whole entry, looked up): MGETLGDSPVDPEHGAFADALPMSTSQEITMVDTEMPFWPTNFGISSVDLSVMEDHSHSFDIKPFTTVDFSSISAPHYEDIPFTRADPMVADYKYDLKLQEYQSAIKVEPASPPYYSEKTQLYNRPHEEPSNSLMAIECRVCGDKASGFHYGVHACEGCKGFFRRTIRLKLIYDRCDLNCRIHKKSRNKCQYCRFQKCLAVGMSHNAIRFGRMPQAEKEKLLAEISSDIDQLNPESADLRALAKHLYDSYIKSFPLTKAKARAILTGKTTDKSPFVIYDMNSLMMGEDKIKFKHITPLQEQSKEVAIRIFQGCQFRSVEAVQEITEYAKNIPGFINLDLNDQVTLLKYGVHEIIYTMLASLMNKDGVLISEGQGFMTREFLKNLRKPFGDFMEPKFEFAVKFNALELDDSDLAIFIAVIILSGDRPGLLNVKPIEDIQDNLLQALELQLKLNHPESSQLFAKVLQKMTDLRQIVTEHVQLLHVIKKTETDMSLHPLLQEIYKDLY
Procedure: ATG_XSP2_multi-species_TRANS is a cell-based, multiplexed assay created by modifying the existing Attagene TRANS-FACTORIAL system to include a panel of nuclear receptors from some or all the following species: human (Homo sapiens), mouse (Mus musculus), frog (Xenopus laevis), zebrafish (Danio rerio), chicken (Gallus gallus), and turtle (Chrysemys picta). The […] format uses HepG2, a human liver cell line, with measurements taken at 24 hours after chemical dosing in a 24-well plate. Xsp2 included 3 nM 6-alpha-fluorotestosterone and 1.5 nM norgestrel to stimulate the androgen receptor.ATG_mPPARg_XSP2 is one of 29 assay components measured or calculated from the ATG_XSP2_multi-species_TRANS assay. It is designed to make measurements of mRNA induction, a form of inducible reporter, as detected with fluorescence intensity signals by Reverse transcription polymerase chain reaction (RT-PCR) and Capillary electrophoresis technology.The assay endpoint ATG_mPPARg_XSP2 was analyzed in the positive analysis fitting direction relative to DMSO as the negative control and baseline of activity. Using a type of inducible reporter, measures of mRNA for gain-of-signal activity can be used to understand the reporter gene at the transcription factor-level as they relate to the gene PPARg. Furthermore, this assay endpoint can be referred to as a primary readout, because this assay has produced multiple assay endpoints where this one serves a reporter gene function. To generalize the intended target to other relatable targets, this assay endpoint is annotated to the nuclear receptor intended target family, where the subfamily is non-steroidal.
Human liver HepG2 cells are transiently transfected with multiple reporter transcription units (MRTUs) in 6-well plates using FuGene 6 reagent (Roche; 3 ml FuGene/1 mg DNA). The MRTU constructs are regulated by a cis-regulating element (promoter). […] A major difference between the CIS and TRANS system is that in CIS activities of endogenous TFs are measured, whereas the TRANS assay evaluates changes in activities of exogenous, chimeric NR-Gal4 proteins. […] At the end of 24 hour incubation, total RNA was isolated using TriZol reagent (Invitrogen). The isolated RNA is then reverse-transcribed using oligo(dT) primer and Mo-MLV reverse transcriptase (Invitrogen) with DNAse I (Ambion) treatment for 30 min. The one-tenth of the produced cDNA was amplified by PCR using Taq DNA polymerase (Invitrogen) and two reporter sequence-specific primers. The PCR products were fluorescently labeled by primer extension with 6-arboxyfluorescein (6-FAM) 5'-labeled reporter sequence-specific primer (2 min at 95 C, 20 s at 68 C and 10 min at 72 C) and these products were digested with 5U of HpaI (New England Biolabs) for 2h at 37 C. The fragments were purified using Qiaquick PCR columns (Qiagen), analyzed on an ABI 3130xL genetic analyzer (Applied Biosystems) with peak positions identified by using a set of X-rhodamine (ROX)-labeled MapMarker1000 molecular weight standards (BioVentures). The raw capillary electrophoresis data was processed using Attagraph software (Attagene).

Row | Structure (SMILES) | AC50 | outcome
1 | CSC(=O)c1cccc2nnsc12 | 20.5 µM (active) | inactive
2 | N[C@@H](Cc1cc(I)c(Oc2ccc(O)c(I)c2)c(I)c1)C(=O)O | 3.89 µM (active) | inactive
3 | CN(C)C(=O)Nc1ccc(Cl)c(Cl)c1 | 100 µM (active) | inactive
4 | O=C(c1ccc(O)cc1O)c1ccc(O)cc1O | – | inactive
5 | C=CCOC(Cn1ccnc1)c1ccc(Cl)cc1Cl (centres undefined) | 100 µM (active) | –
6 | CC(C)(c1ccc(O)cc1)c1ccc(O)cc1 | – | inactive
7 | CCCCC(CC)COC(=O)c1ccccc1C(=O)O (centres undefined) | 18.2 µM (active) | –
8 | CCN(Cc1c(F)cccc1Cl)c1c([N+](=O)[O-])cc(C(F)(F)F)cc1[N+](=O)[O-] | – | inactive
9 | Oc1ccc(C(c2ccc(O)cc2)C(Cl)(Cl)Cl)cc1 | – | inactive
10 | CC(C)CCCCCCc1ccc(O)cc1 | – | inactive
11 | CCCCC(CC)CN1C(=O)C2C3C=CC(C3)C2C1=O (centres undefined) | 177 µM (active) | –
